Test results: PubChem BioAssay (NCI)
This is part of a sample that, as a whole, favours compounds with a hit. Of some 79,000 tested, about 15% had one in any assay. A number with no mark means an inactive call. Calls of active or inactive are those of the source. No stated cut-off is given here; in the data, active means growth inhibition above about 70%; inactive means the rest.

Tests used:
[1] = NCI Yeast Anticancer Drug Screen. Data for the rad50 strain (AID 155);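 further: 0% = growth of vehicle-only cultures of the same strain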; details: S. cerevisiae rad50 strain growth inhibition, stronger effect = higher value
Summary of the method: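 Growth of the mutant yeast was measured after compound exposure and referenced to vehicle-treated cultures.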

[2] = NCI Yeast Anticancer Drug Screen. Data for the mec2-1 strain (AID 157); details: S. cerevisiae mec2-1 strain, stronger effect = higher value
Summary of the method: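 mec2-1 yeast strain, carrying an alteration in DNA damage repair or cell cycle control, was exposed to compounds; growth inhibition was measured relative to vehicle-treated controls.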

[3] = NCI Yeast Anticancer Drug Screen. Data for the sgs1 mgt1 strain (AID 161);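 further: 0% = growth of cultures given vehicle only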; details: S. cerevisiae sgs1 mgt1 strain, stronger effect = higher value
Summary of the method: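 Growth of a repair-deficient yeast mutant was monitored after compound treatment and expressed as inhibition relative to vehicle-treated cultures.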

[4] = NCI Yeast Anticancer Drug Screen. Data for the cln2 rad14 strain (AID 165);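 further: 0% = growth equal to vehicle treated cultures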; details: S. cerevisiae cln2 rad14 strain, stronger effect = higher value
Summary of the method: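 Yeast carrying cln2 and rad14 alterations (cell cycle control and DNA damage repair) were exposed to compounds. Growth inhibition was measured against vehicle-treated controls.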

[5] = NCI Yeast Anticancer Drug Screen. Data for the bub3 strain (AID 167); details: S. cerevisiae bub3 mutant strain, stronger effect = higher value
Summary of the method: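 Whole-cell yeast assay. The mutant strain was incubated with compounds, and growth inhibition was determined by comparison with vehicle-treated cells.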

[6] = NCI Yeast Anticancer Drug Screen. Data for the mlh1 rad18 strain (AID 175); details: S. cerevisiae mlh1 rad18 strain growth inhibition, stronger effect = higher value
Summary of the method: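 Growth inhibition of the yeast strain was measured after compound exposure and expressed relative to vehicle-treated controls. The strain carries defined defects in DNA damage repair.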

[7] = at 5.0 µM (retest, dose inferred, filed as 0.5)
[8] = at 50.0 µM (retest, dose inferred, filed as 5.0)

| SMILES | growth inhibition [1, 7] | growth inhibition [1, 8] | growth inhibition ([1]; at 50.0 µM) | growth inhibition [2, 7] | growth inhibition [2, 8] | growth inhibition ([2]; at 50.0 µM) | growth inhibition [3, 7] | growth inhibition [3, 8] | growth inhibition ([3]; at 50.0 µM) | growth inhibition [4, 7] | growth inhibition [4, 8] | growth inhibition ([4]; at 50.0 µM) | growth inhibition [5, 7] | growth inhibition [5, 8] | growth inhibition ([5]; at 50.0 µM) | growth inhibition [6, 7] | growth inhibition [6, 8] | growth inhibition ([6]; at 50.0 µM) |
| --- | --- | --- | --- | --- | --- | --- | --- | --- | --- | --- | --- | --- | --- | --- | --- | --- | --- | --- |
| O=C(Nc1ccccc1)c1ccc([N+](=O)[O-])o1 | 12% | 83% (active) | 96.3% (active) | 3% | 73% (active) | 95.7% (active) | 9% | 82% (active) | 98.6% (active) | -2% | 31% | 80.2% (active) | 2% | 79% (active) | 91.4% (active) | 24% | 91% (active) | 98.5% (active) |
| COC1=C(OC)C(=O)C(SCc2ccco2)=CC1=O | 37% | 98% (active) | 50.6% | 29% | 99% (active) | 73.3% (active) | 53% | 99% (active) | 77.3% (active) | 51% | 90% (active) | 36.9% | 56% | 99% (active) | 62.1% | 28% | 77% (active) | 65% |
| COC(=O)CCc1c(Cc2ccc[nH]2)[nH]c(C(=O)OCc2ccccc2)c1C | -20% | 91% (active) | 55% | -12% | 92% (active) | 71% (active) | -12% | 94% (active) | 69% | -32% | 95% (active) | 77.5% (active) | -35% | 92% (active) | 76.3% (active) | -5% | 94% (active) | 74.8% (active) |
| O=C1C(=O)c2ccccc2C=C1C1CCCCC1 | 13% | 64% | 85% (active) | 19% | 72% (active) | 78.2% (active) | 14% | 63% | 91% (active) | 1% | 43% | 71.5% (active) | 6% | 63% | 64% | 18% | 80% (active) | 91% (active) |
| CN(C)c1ccc(/C=C2/Oc3ccc(Cl)cc3C2=O)cc1 | -2% | 98% (active) | 87.8% (active) | 25% | 98% (active) | 90.7% (active) | -5% | 97% (active) | 89.5% (active) | 28% | 97% (active) | 89% (active) | -24% | 98% (active) | 89.9% (active) | 19% | 97% (active) | 86% (active) |
| COc1ccc2nc3cc([N+](=O)[O-])ccc3c(NCCO)c2c1 | -24% | 77% (active) | 58.5% | -9% | 66% | 47.8% | -26% | 80% (active) | 44.6% | -6% | 89% (active) | 75.1% (active) | -18% | 30% | 49% | 4% | 82% (active) | 49.9% |
| COc1ccccc1N=Nc1c(N)nc(N)[nH]c1=O | 4% | 14% | 6.4% | -10% | 16% | 1.05% | -17% | 14% | -2.05% | 0% | -7% | 11.6% | -2% | -2% | 52.5% | 15% | 20% | 9.8% |
| O=C(Nc1ccccc1O)/C(Cl)=C/Cl | -153% | 95% (active) | 98.2% (active) | -47% | 97% (active) | 97.8% (active) | -57% | 96% (active) | 78.8% (active) | -67% | 95% (active) | 93.5% (active) | -63% | 96% (active) | 94.8% (active) | -134% | 96% (active) | 99.3% (active) |
| C=CS(=O)(=O)c1ccc2ccccc2c1 | -100% | 97% (active) | 99.5% (active) | -22% | 98% (active) | 99.4% (active) | -20% | 98% (active) | 99.2% (active) | -34% | 97% (active) | 98.7% (active) | -35% | 97% (active) | 98.8% (active) | -93% | 97% (active) | 99% (active) |
| CC1=CC(O)(c2nc3ccccc3s2)CC(C)(C)C1 (stereo not given) | 3% | 60% | 69.7% | 6% | 61% | 56.1% | -1% | 61% | 64.2% | -2% | 51% | 47.7% | 15% | 31% | 41.4% | -2% | 69% | 66.4% |
